Assay outcomes as filed in PubChem BioAssay.
D1 agonist – Allosteric Agonists of the Human D1 Dopamine Receptor: qHTS; AID 504660, 2011; D(1A) dopamine receptor (Homo sapiens), P21728; activation, % at 2 µM; HEK293 T-REx D1 cells, calcium flux, agonist mode; 360,000 tested, 1% active; in the data active = activation above about 30%
Target sequence (P21728 whole entry, looked up): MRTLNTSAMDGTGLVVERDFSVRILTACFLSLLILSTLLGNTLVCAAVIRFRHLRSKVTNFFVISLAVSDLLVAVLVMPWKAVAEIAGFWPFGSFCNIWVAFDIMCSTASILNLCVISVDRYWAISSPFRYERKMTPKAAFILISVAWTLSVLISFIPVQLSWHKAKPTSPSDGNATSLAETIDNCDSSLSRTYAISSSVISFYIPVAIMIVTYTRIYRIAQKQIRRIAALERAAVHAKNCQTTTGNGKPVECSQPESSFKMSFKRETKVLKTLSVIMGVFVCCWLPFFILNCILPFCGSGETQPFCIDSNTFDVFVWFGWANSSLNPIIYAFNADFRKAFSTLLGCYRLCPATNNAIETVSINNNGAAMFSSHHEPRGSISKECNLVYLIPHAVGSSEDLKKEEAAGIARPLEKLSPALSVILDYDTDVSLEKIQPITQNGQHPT
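Tetracycline-induced HEK293 TREx D1 cells, force-coupled to calcium signalling, were dye-loaded with a no-wash calcium kit. Compound was pin-added after a 10 s baseline. Fluorescence was read kinetically at 1 cycle/s for 180 s, with calcium rises flagged as agonism.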
D1 antagonist – Antagonist of Human D 1 Dopamine Receptor: qHTS | AID 504652, 2011 | HEK293 TREx D1 cells, calcium flux, dopamine EC80; active compounds read low | activity change, negative = inhibition, % at 10 µM | D(1A) dopamine receptor (Homo sapiens), P21728 | 360,000 tested, 3.2% active; in the data active = activity change below about -30%
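Allosteric or orthosteric antagonism assessed as attenuation of the calcium response to EC80 dopamine, added 180 s after compound, in induced HEK293 Trex D1 cells loaded with no-wash calcium dye.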
DRD3 antagonist – qHTS of D3 Dopamine Receptor Antagonist: qHTS | D(3) dopamine receptor (Homo sapiens), P35462 | D3R cells, DiscoveRx beta-arrestin luminescence, antagonist mode; active compounds read low | max response, negative = inhibition, % | 360,000 tested, 2.5% active; in the data active = max response below about -50%
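Cells plated overnight at 1500 cells/well, then exposed to library compounds with dopamine controls for 90 minutes at 37 degrees C. DiscoveRx reagent added for 30–60 minutes at room temperature; luminescence read, quantitative HTS format.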
D3 ag – qHTS of D3 Dopamine Receptor Agonist: qHTS; max activation, %; D3R DiscoveRx beta-arrestin cells, luminescence, 90 min; 410,000 tested, 0.58% active; AID 652048, 2013; D(3) dopamine receptor (Homo sapiens), P35462; in the data active = max activation above about 30%
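Agonist-mode cell screen: cells plated at 1500/well and incubated overnight at 37 °C, then exposed to library compounds for 90 min at 37 °C. Detection reagent was added for 30–60 min at room temperature, and luminescence was read.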
D1 potentiator – Potentiators of Human D1 Dopamine Receptor: qHTS; D(1A) dopamine receptor (Homo sapiens), P21728; HEK293 TREx D1 cells, calcium flux, dopamine EC20 potentiation; potentiation, % at 10 µM; 360,000 tested, 0.036% active; in the data active = potentiation above about 30%
Large screens that a line does not name were inactive; ! = not active in a repeat. Only some compounds are listed: those with a hit (about 6% of all), similar ones and a draw of the others.

Cc1ccc(C)c(S(=O)(=O)N2CCN(C(=O)CSc3ccccc3F)CC2)c1	D1 agonist 31
COc1ccc(OC)c(/C(O)=C/C(=O)C(=O)Nc2ccccc2OC)c1	DRD3 antagonist -67
O=C(CSc1nc2ccccc2s1)N1c2ccccc2Sc2ccc(C(F)(F)F)cc21	none
Cc1ccc(CNC(=O)c2cn(C)c(=O)c3c2c2ccccc2n3C)o1	none
Cc1cccn2c(=O)c(/C=C(\C#N)c3nc4ccccc4n3C)c(Oc3ccc(Br)cc3)nc12	none (no result: DRD3 antagonist)
COc1cc(CNC2CCC(C)C2)cc(OC)c1 (centres undefined)	D1 antagonist -48
COc1ccc(NC(=O)COCc2cc(-c3cccs3)on2)cc1	none (no result: DRD3 antagonist)
Nc1cc(=O)[nH]c(SCc2ccc(Cl)cc2Cl)n1	D3 ag 30.2
CCNC(=S)N/N=C(\C)c1ccc2ccccc2c1	none (no result: DRD3 antagonist, D3 ag)
O=c1[nH]c(=O)n(CCO)c2nnn(Cc3ccccc3)c12	D1 antagonist -31
CCOC(=O)Cn1c(=S)[nH]c2c(oc3ccc(Cl)cc32)c1=O	DRD3 antagonist -68.0
COc1ccccc1N1CCN(C(=O)CN2C(=O)COc3ccc(S(=O)(=O)N4CCCC4)cc32)CC1	none (no result: DRD3 antagonist)
Cc1ccc(C)c(CSc2cn(CC(=O)N3CCCC3)c3ccccc23)c1	none (no result: DRD3 antagonist)
O=C(/C=C/c1cccnc1)c1ccc(NC(=O)c2cccc(Br)c2)cc1	DRD3 antagonist inconclusive
COCCn1nnnc1SCC(=O)c1ccc(F)cc1	DRD3 antagonist -66.9
Cc1ccccc1N1C(=O)c2cccc3c(N(C)CCO)ccc(c23)C1=O	D1 agonist 85.6
COC(=O)c1ccc(OCC2c3cc(OC)c(OC)cc3CCN2C(=O)c2ccccc2C)cc1 (centres undefined)	none (no result: DRD3 antagonist)
CN(CC(=O)Nc1ccc(F)c(Cl)c1)S(=O)(=O)c1cccc2nsnc12	D1 antagonist -34
O=S(=O)(NNC(=S)NCC1CCCO1)c1cc(Cl)ccc1Cl (centres undefined)	D1 antagonist -39
CC(C)(C)n1nnnc1C(c1cccc(C#N)c1)N1CCC(Cc2ccccc2)CC1 (centres undefined)	none
Nc1nonc1-n1nnc(C(=O)N/N=C/c2ccccc2)c1CSc1ccccc1	none
Clc1ccc2c(c1)C1CC2CCN1Cc1ccccc1 (centres undefined)	DRD3 antagonist inconclusive (no result: D1 agonist, D1 antagonist, D1 potentiator)
Cc1ccc(NC(=O)CCSc2ccccc2)c(C)c1	D1 antagonist -30 (no result: DRD3 antagonist, D3 ag)
CC(C)CNS(=O)(=O)c1ccc(N2CCCCS2(=O)=O)cc1	D1 antagonist -43.7 (no result: DRD3 antagonist)
O=C(Cc1csc(NC(=O)Nc2cccc(Cl)c2)n1)NCc1cccnc1	none
CC(C)NC(=O)N1[C@H](c2cccs2)[C@@H](C)C(=O)[C@@H](C)[C@@H]1c1cccs1	none (no result: DRD3 antagonist)
CCc1ccccc1NC(=O)CN1C(=O)c2ccccc2Sc2ncccc21	none (no result: DRD3 antagonist)
CN1CCN(S(=O)(=O)c2ccc(NC(=O)c3csc4ccccc34)cc2)CC1	D1 antagonist -45, DRD3 antagonist inconclusive
CC1CN(S(=O)(=O)c2ccc(C(=O)OCc3ccc(C#N)cc3)cc2)CC(C)O1 (centres undefined)	D1 agonist 34 (no result: D1 potentiator)
C[C@H](NC(=O)c1nc[nH]c1C(=O)N[C@@H](Cc1ccccc1)C(=O)OC(C)(C)C)C(=O)OCc1ccccc1	DRD3 antagonist inconclusive
CCc1ccccc1NC(=O)CSc1nc(-c2ccccc2)nn1C(=O)c1cccc([N+](=O)[O-])c1	none (no result: DRD3 antagonist, D3 ag)
O=C(OCc1ccc(C(=O)c2ccccc2)cc1)c1cccc(-c2nnc(-c3ccccc3)o2)c1	none
CCCCn1c(N)c(N(CC(C)C)C(=O)C2CC(=O)N(c3ccc4c(c3)OCCO4)C2)c(=O)[nH]c1=O (centres undefined)	DRD3 antagonist -54.6
O=C(O)CCC(=O)Nc1cccc(-c2csc(-c3ccccc3)n2)c1	D1 antagonist -34
Oc1ccc(Br)cc1CNc1cnc2ccccc2c1	none
Cn1c(=O)c2c(n3cnnc13)-c1ccccc1CC21CCCC1	DRD3 antagonist -56.4
CCC1=C[C@@H]2CN(C1)Cc1c([nH]c3ccccc13)[C@@](C(=O)OC)(c1cc3c(cc1OC)N(C)[C@H]1[C@@](O)(C(=O)OC)[C@H](OC(C)=O)[C@]4(CC)C=CCN5CC[C@]31[C@@H]54)C2	none (no result: D1 agonist, D1 antagonist, DRD3 antagonist, D1 potentiator)
C=C(C)n1c(=O)n(Cc2ccccc2C)c2ccccc21	D1 agonist 93
Cc1ccc(-c2nnc(Nc3ccc4c(c3)OCO4)c3ccccc23)cc1S(=O)(=O)NCCO	D1 antagonist -33.6
Cc1ccc(Cn2ccn(Cc3ccccc3F)c(=O)c2=O)cc1	none (no result: DRD3 antagonist)
CCCc1cc(NCCOCCO)n2c(nc3ccccc32)c1C#N	DRD3 antagonist -57 (no result: D1 agonist, D1 antagonist, D1 potentiator)
O=S(=O)(c1ccc(OC(F)(F)F)cc1)N1CCC(O)(c2cccc(C(F)(F)F)c2)CC1	D1 agonist 34
CC(=O)c1c(C)oc2ccc(N(C(C)=O)S(=O)(=O)c3ccc(Br)cc3)cc12	none (no result: D1 agonist, D1 antagonist, D1 potentiator)
CCOc1ccc(CN2CCC(n3nccc3NC(=O)CCCc3ccccc3)CC2)cc1	DRD3 antagonist -55
CC(=O)Nc1nc(C2COc3ccccc3O2)cs1 (centres undefined)	none
O=S(=O)(NCCCCNS(=O)(=O)c1c(F)cccc1F)c1ccc2c(c1)OCCO2	D1 antagonist -41! (no result: DRD3 antagonist, D3 ag)
CCOc1cccc(=O)c2c(C)n(CC(=O)c3ccccc3)c(C)c12	none
Cc1ccc(Cl)cc1N1CCN(C(=O)c2cc3c(=O)n(C)c4ccccc4c3n2C)CC1	D1 antagonist -36 (no result: D1 potentiator)
COc1ccc(S(=O)(=O)N(C(C)=O)c2ccc3oc(=O)sc3c2)cc1	DRD3 antagonist -59
COCCCNC(=O)CCc1c(C)nc2nc(-c3cc(OC)cc(OC)c3)nn2c1C	D1 antagonist -31 (no result: DRD3 antagonist)
CC1=CC(=C(C#N)c2nc3ccccc3s2)C=C(C)N1CC1CCCO1 (centres undefined)	D1 agonist 43
Cc1cccc(-c2nnc(SCC#N)n2C)c1	none
Clc1ccc(CN2CCC(CNc3ncnc4onc(-c5ccc(Cl)cc5)c34)CC2)cc1	none (no result: DRD3 antagonist)
CCC(C)NC(=S)N1CCN(C(c2ccccc2)c2ccccc2)CC1 (centres undefined)	D1 antagonist -31
COc1cc(NC(=O)CN2c3ccccc3S(=O)(=O)c3ccccc32)cc(OC)c1	none (no result: DRD3 antagonist)
COc1ccc(-c2nn3c(-c4ccc(F)cc4)nnc3s2)cc1	none
O=C1NC2=C(C(=O)CCC2)C(c2ccc3ncccc3c2)N1 (centres undefined)	D1 antagonist -40
O=C(CCc1ccccc1)Nc1ccccc1[N+](=O)[O-]	D1 antagonist -36
CCOC(=O)c1c(C)[nH]c(C)c1S(=O)(=O)NCC(=O)Nc1cccc(SC)c1	none (no result: DRD3 antagonist)
